Source: PubChem BioAssay AID720519 (National Center for Advancing Translational Sciences (NCATS), 2013)
Records with an inconclusive call do not appear. The source made the active and inactive calls. Calls come from the whole dose curve; as a rule, active = well fitted activation curve with a large enough effect; inconclusive = small, poorly fitted or top-dose-only effect; inactive = flat fitted curve, though single readings scatter.

test: qHTS for Inhibitors of Cell Surface uPA Generation: Confirmatory Assay for Cherry-picked Compounds; details: cell surface uPA activity generation, qHTS confirmation; series mostly up to 115 µM
Procedure, shortened: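 RAW 264.7 cells at 4000/well, incubated overnight, then treated with compounds. After 24 h at 37 C, viability was read by ATPlite luminescence. An increase in signal indicates blocked uPA-dependent LF entry.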

Potency, inactive:
COCCN1C(=O)C(=O)/C(=C(/O)c2ccc(S(=O)(=O)N3CCOCC3)cc2)C1c1cccc([N+](=O)[O-])c1 (centres undefined)
C/C=C(/C(=C/C)c1ccc(O)cc1)c1ccc(O)cc1
COc1ccc(NC(=O)c2cccnc2N2CCOCC2)cc1
Cc1ccc2sc(NNC(=O)c3ccc4c(c3)OCCO4)nc2c1C
Cn1c(SCC(=O)NNC(=O)c2ccc(Br)cc2)nnc1-c1cccnc1
Oc1ccc(/C=N/Nc2cccc(Cl)n2)c(O)c1
COc1cc(/C=N/NC(=O)Cc2csc(C)n2)ccc1OCC(C)C
Cc1cccn2c(CNCC(C)Oc3cccnc3)c(C(=O)N3CCOCC3)nc12 (centres undefined)
O=C(NC(=S)Nc1c(F)cc(F)cc1Br)c1ccc2c(c1)OCCO2
COc1ccc(CC(=O)NNS(=O)(=O)c2ccccc2[N+](=O)[O-])cc1OC
CC(=O)c1ccc(OCCCCOc2ccc(C(C)=O)cc2)cc1
Cc1[nH]c(=O)[nH]c(=O)c1S(=O)(=O)N1CCCc2ccccc21
O=C1NCCN1C(=O)N(c1ccccc1)c1ccccc1
Cc1cc(C)n2nc(CNS(=O)(=O)c3ccc(F)c(C)c3)nc2n1
Cc1cc(C)cc(NC(=O)C(OC(=O)c2ccc(O)cc2)c2ccccc2)c1 (centres undefined)
CC(C)(C)OC(=O)C[C@@H]1C/C=C\C[C@@H](CC(=O)N(CCO)Cc2ccccc2)C(=O)N[C@H](Cc2c[nH]c3ccccc23)COC1=O
O=C(COc1ccccc1F)NCC(c1ccc(F)cc1)N1CCOCC1 (centres undefined)
COC(=O)Cc1c(C)c2ccc(OCC(=O)N3CCCC(C)C3)c(C)c2oc1=O (centres undefined)
COCc1c(C(=O)Nc2nc(C)cs2)oc2ccccc12
CCc1c(C)sc(NC(=S)N2CC(C)OC(C)C2)c1C(=O)OC (centres undefined)
CC(OC(=O)c1cccc(-n2cnnn2)c1)C(=O)Nc1ccc(F)c(F)c1F (centres undefined)
O=C(CN1C(=O)CSCC1=O)NCc1ccc(F)cc1
COc1ccc(C2=NS(=O)(=O)N(C)C(C(=O)NCc3ccccn3)=C2)cc1
COc1ccccc1CCNC(=O)C(=O)NCC1OCCN1S(=O)(=O)c1ccc(OC)c(OC)c1 (centres undefined)
Cn1nc(N2CCN(S(=O)(=O)c3ccccc3)CC2)c(=O)n(C)c1=O
CS(=O)(=O)Nc1cccc(C2=NN(S(=O)(=O)c3ccccc3)C(c3ccco3)C2)c1 (centres undefined)
CCN(CC)C(=O)Cn1cc(/C=C(\C#N)C(=O)NC2CC2)c2ccccc21
Cc1ccc(S(=O)(=O)N(C)c2ccc(OC(=O)c3ccc(=O)[nH]c3)cc2)cc1
O=[N+]([O-])c1ccc(C[n+]2cccc(O)c2)cc1
CCC(C)Nc1cc(C)nc2ncnn12 (centres undefined)
COc1cccc2c1Oc1ncccc1N(C(=O)CCC(=O)NCc1ccc(C)cc1)C2
O=S(=O)(c1ccc2nc(N3CCN(c4ccccc4)CC3)ccc2c1)N1CCCCC1
C[C@@H]1O[C@@H](O[C@@H]2C(=O)c3c(O)cc(O)cc3O[C@H]2c2ccc(O)c(O)c2)[C@H](O)[C@H](O)[C@H]1O
COc1cc(/C=N/NC(=O)c2cc(-c3ccco3)nc3ccccc23)cc(OC)c1O
Cc1nn(CC(=O)OCC(=O)NC(C)c2ccccc2)c(C)c1[N+](=O)[O-] (centres undefined)
O=C(CN1CCCC1)Nc1cccc(Cl)c1Cl
CC1CS(=O)(=O)CCN1N=Cc1ccc([N+](=O)[O-])o1 (centres undefined)
CCN(CC)S(=O)(=O)c1cc(NC(=O)COC(=O)C2CCC2)ccc1C
C[C@@H](C(=O)Nc1ccc2ccccc2c1)[C@@H]1C[C@@]1(C)[C@@H](NC(=O)c1cccnc1)c1ccccc1
